# This is a sample that favours compounds with a hit; in the whole collection about 11% have one here.
# USP30 inh: inhibitors of human USP30 deubiquitinase. Q70CQ3. purified USP30, Ub-rhodamine cleavage fluorescence. inhibition, % at 25 µM. 47,000 tested, 5.3% active
# OTUD3 block: inhibitors of human OTUD3 deubiquitinase; AID 1645858; Q5T2D3; inhibition, % at 25 µM; purified OTUD3, Ub-rhodamine fluorescence, 2 h; 47,000 tested, 0.7% active
# Target sequence (Q5T2D3 whole entry, looked up): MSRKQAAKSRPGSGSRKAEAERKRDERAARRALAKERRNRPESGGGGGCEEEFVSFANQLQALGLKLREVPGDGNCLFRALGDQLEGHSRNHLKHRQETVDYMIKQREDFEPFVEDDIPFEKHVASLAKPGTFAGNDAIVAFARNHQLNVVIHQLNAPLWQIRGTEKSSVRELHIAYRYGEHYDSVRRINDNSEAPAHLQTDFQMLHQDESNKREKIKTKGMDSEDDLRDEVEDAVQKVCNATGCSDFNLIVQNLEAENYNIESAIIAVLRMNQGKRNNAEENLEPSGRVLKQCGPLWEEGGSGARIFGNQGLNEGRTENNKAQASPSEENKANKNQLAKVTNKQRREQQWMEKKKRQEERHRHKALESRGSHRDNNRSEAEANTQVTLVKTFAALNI
# USP28 inh: blocks human USP28 ubiquitin-rhodamine cleavage; Q96RU2; purified USP28, Ub-rhodamine cleavage fluorescence, 30 min; inhibition, % at 25 µM; 47,000 tested, 3% active
# USP17 block: inhibitors of human USP17 deubiquitinase. purified USP17, Ub-rhodamine cleavage fluorescence, 3 h. AID 1645855. inhibition, % at 50 µM. 47,000 tested, 6.5% active
# Starred values were filed as active, the others as inactive; x = no result shown. No stated cut-off is given here; in the data, active means inhibition above about 30%; inactive means the rest.
SMILES,USP30 inh,OTUD3 block,USP28 inh,USP17 block
CCCOc1ccc(C2C3=C(CC(C)(C)CC3=O)Nc3ccccc3N2C(=O)c2ccccc2)cc1OC (centres undefined),42*,15,5,18
Cc1cccc(NC(=O)c2ccc3noc(-c4ccc(F)cc4)c3c2)c1,-41,-3,-21,-17
Cc1ccccc1NC(=O)CN1CCN(c2nccn2-c2ccccc2F)CC1,-53,-17,-16,-14
COc1ccc(C(=O)OCC(=O)N2CCC(Cc3ccccc3)CC2)cc1[N+](=O)[O-],46*,7,36*,11
Cc1cccc(NC(=O)c2cc(-c3ccc(C)c(C)c3O)n[nH]2)c1,76*,9,28,88*
O=C(O)c1cccc(Nc2c(-c3ccc(N4CCOCC4)cc3)nc3cnccn23)c1,-39,0,0,-7
O=C(c1noc2c1CCCC2)N1CCCCC1c1ccn[nH]1 (centres undefined),0,1,-9,2
CC(OC(=O)c1ccc(Cl)cc1)C(=O)NCC1CCCCC1 (centres undefined),31*,10,15,26
O=C(Nc1cc(F)ccc1F)c1ccn(COc2ccc(F)c(Cl)c2)n1,70*,15,19,46*
Cc1nc(-c2cccs2)cc(-c2cccc(Cl)c2)c1C#N,37*,14,15,18
O=C(c1ccccc1)N1C[C@@H]2OCCN(CC3CC3)[C@@H]2C1,-8,-1,-9,-3
O=C(Cc1ccccc1)N1CCC(Oc2cc(N3CCCC3)ncn2)C1 (centres undefined),-1,-3,-8,-13
CN(C)CCCN(C(=O)CS(=O)(=O)c1ccc(F)cc1)c1nc2ccccc2s1,20,9,12,0
Cc1sc(NC(=O)CNc2ccccc2)nc1-c1ccc2c(c1)CCN2C(=O)C1CCCCC1,-2,-2,10,47*
CC(C)OCCCN1C(=O)C2C(C(=O)Nc3ccc(Oc4ccccc4)cc3)C3C=CC2(O3)C1C(=O)NC1CCCCC1 (centres undefined),13,33*,18,51*
Cc1cc2cc(CNC(=O)NC3CCCCC3)ccc2n1C,-84,-28,-14,33*
COc1ccccc1CNC(=O)C1CCCN(c2nc3ccsc3c(=O)s2)C1 (centres undefined),20,26,6,57*
CCS(=O)(=O)N1CCC(c2nc3ccc(F)cn3c2NC2CCCC2)CC1,-88,-24,-31,-41
COCCCn1c(SCC(=O)Nc2ccccc2C(=O)OC)nc2ccccc2c1=O,70*,15,25,42*
CCOc1ncccc1C(=O)Nc1ccnn1Cc1ccc(OC)c(OC)c1,1,-1,3,4
CC(=O)O[C@@H]1/C=C(/C)[C@H](OC(=O)c2ccc(O)cc2)C/C=C(/C)CCCC1(C)C,15,-1,6,31*
CCN1CCCC1CN(Cc1cc2cc(OC)ccc2[nH]c1=O)C(=O)Nc1ccccc1Cl (centres undefined),-54,-16,-30,49*
O=C1Nc2ccccc2Oc2cc(Oc3ccccc3)c(S(=O)(=O)N3CCCC3)cc21,10,0,11,-41
COc1ccc2cc(C(C)C(=O)NCc3ccc(CS(N)(=O)=O)cc3)ccc2c1 (centres undefined),28,0,16,1
O=C(c1c(F)cccc1F)N1CCN(C(=O)c2cnn3ccccc23)CC1,31*,11,14,17
SMILES,USP30 inh,OTUD3 block,USP28 inh,USP17 block
COc1cccc(CN2CCN(c3ccc(F)cc3)C2=O)c1,6,-2,40*,-4
Cc1ccccc1CN1C[C@@H]2C[C@@H](O)CN2C[C@@H]1Cc1ccccc1,-256,-48,-55,-49
COc1ccc(CSc2nccc(-c3ccc(Cl)cc3)c2C#N)cc1,2,-7,-14,-3
COc1ccccc1OCC(=O)N1CCC(c2nc3ccccc3cc2C(N)=O)CC1,34*,9,15,8
Cc1nc2sccn2c1-c1nc(-c2cc(Cl)ccc2Cl)cs1,46*,11,19,49*
Cc1nc2cc(C3CCOCC3)[nH]n2c(=O)c1C,7,-6,-7,-3
CCn1c(=O)c(-c2ccc(C(=O)Nc3cc(C)ccc3OC)cc2)nc2cccnc21,21,8,11,37*
CCCN1CCN(c2ccc(C(=O)O)cc2NS(=O)(=O)c2ccccc2)CC1,-13,-5,-8,0
C=Cc1ccc(Cn2cc(S(=O)(=O)N3CCOCC3)ccc2=O)cc1,-44,4,14,57*
CCOc1ccc(CN2C(=O)c3ccccc3C2C(=O)NCc2ccccc2OC)cc1 (centres undefined),33*,14,15,40*
Cc1ccc(NC(=O)N2CCC3(CC2)N=C(c2ccccc2)C(=O)N3)cc1C,23,14,8,37*
O=C(COc1ccccc1-c1nnc(-c2ccccc2)o1)Nc1ccc(F)cc1F,35*,13,3,84*
COc1ccc2nc(-c3ccc(NC(=O)c4cccc(OC)c4OC)cc3)cn2n1,-28,-21,-3,81*
CCCCc1nc2sc3c(NCc4ccccn4)ncnc3c2c2c1CCC2,0,-4,43*,5
COCCCN1CCS(=O)(=O)c2c(Cl)c(F)nc(Oc3ccccc3)c21,-2,-7,7,41*
COc1cccc(C(=O)[C@H]2C(c3ccc(Cl)cc3)=NO[C@]23C(=O)Nc2ccccc23)c1,11,14,23,23
O=C(NC1CCCC1)N1C[C@H]2C[C@H]3[C@](C1)(CN(Cc1cccnc1)S3(=O)=O)O2,0,7,1,-26
CCOc1ccc(NC(=O)c2cc(-c3ccc(OC)c(OC)c3)nc3ccccc23)cc1,-24,-9,-18,-4
COc1ccc(OC)c(-c2cn3ccn(-c4ccc5c(c4)CCC5)c(=O)c3n2)c1,51*,2,21,x
O=C1N(c2ccccc2)C2CS(=O)(=O)CC2N1c1ccc([N+](=O)[O-])cc1 (centres undefined),x,1,x,30*
O=C(CCc1cccnc1)N1CCCC2(CCCN2Cc2cccc(F)c2)C1 (centres undefined),44*,-2,9,11
CCCC(=O)Nc1ccc(SCc2nnc(-c3ccccc3)o2)cc1,-3,-2,66*,1
O=C(c1c(F)cccc1F)N1CCC(c2nc3c(nnn3Cc3ccc(F)cc3)c(=O)[nH]2)CC1,3,-8,-1,-6
O=C(/C=C/c1c(F)cccc1Cl)NCc1ccncc1,-28,-18,-10,-21
